The values that follow come from PubChem BioAssay (Tox21).

Inconclusive results are not listed. Entries that show only a call come without a potency. The source made the active and inactive calls. Unless noted, calls come from the whole dose curve; as a rule, active = well fitted cell-killing curve with a large enough effect in the repeat runs; inconclusive = weak or mixed curves, or effect the other way; inactive = no such curve, though single readings can be large or run the other way.

One assay can be described thus: qHTS assay to identify small molecule agonists of the vitamin D receptor (VDR) signaling pathway - cell viability counter screen (AID 743224). Note: nearly all actives have a fitted effect of over 50% in size. The note with it: VDR-bla HEK293T viability, CellTiter-Glo luminescence, 16 h; series mostly up to 62.6 µM. In a few lines:
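VDR-bla cell line, quantitative HTS format; 16 h compound incubation (37C, 5% CO2); ATP-based CellTiter-Glo luminescence measured in the reporter assay wells.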
Turning to `CS(=O)(=O)O`, the Potency entry is “inactive”.
Consider `CCOC(C)(C)C`, for which the Potency entry was “inactive”.
On to `O=Cc1cccc([N+](=O)[O-])c1`, for which the Potency entry was “inactive”.
Consider `N=C(N)c1ccc(OCCCOc2ccc(C(=N)N)cc2)cc1`, for which the Potency entry was “inactive”.
Turning to `NC(=O)COCCN1CCN(C(c2ccccc2)c2ccc(Cl)cc2)CC1` (stereo not given), the Potency result is “inactive”.
As to `C/C=C(\C)C#N`, the Potency result was “inactive”.
In the case of `CCCCCCOC(=O)CCCCC(=O)OCCCCCC`, the Potency result is “inactive”.
Consider `C[C@@H]1CCN(C(=O)[C@H](CCCN=C(N)N)NS(=O)(=O)c2cccc3c2NC[C@H](C)C3)[C@@H](C(=O)O)C1`, for which the Potency result is “inactive”.
With `CCc1nccnc1CC`, the Potency entry was “inactive”.
On the same count and under the same terms, to `COC(C)(C)CCCC(C)CC=O` (stereo not given) belongs “inactive”; to `CCCc1cc(C(N)=S)ccn1`, “inactive”.
The same measure, in the same setting: to `O=C(O)CCCl` belongs “inactive”.
In the case of `O=C(O)c1ccccc1OP(=O)(O)O`, the Potency entry was “inactive”.
Same read-out and setting: then `Cn1cc(S(C)=O)c(=O)c2ccc(F)cc21` (stereo not given), with “inactive”; and `O=c1[nH]c(=O)n([C@H]2C[C@H](O)[C@@H](CO)O2)cc1I`, with “inactive”.
Turning to `CC(=O)Nc1ccc(S(N)(=O)=O)cc1`, the Potency entry was “inactive”.
Take `C=C(C)C(=O)OCCCCCCCC(C)C`: the Potency result was “inactive”.
Still for that read-out and setting: then `CC(C)(CC(=O)O)C(=O)O`, with “inactive”; and `CO[C@]12C[C@@H](COC(=O)c3cncc(Br)c3)CN(C)[C@@H]1Cc1cn(C)c3cccc2c13`, with “inactive”; and `CC(=O)CC(C)C`, with “inactive”.
`O=[N+]([O-])c1ccc(F)cc1F`: the Potency entry is “inactive”.
`Nc1c[n+](N2CCOCC2)no1`: the Potency result was “inactive”.
In the case of `CC/C=C\CCOC(C)=O`, the Potency result was “inactive”.
On to `COC(=O)NN`, for which the Potency result was “inactive”.
In the case of `C1CN(CCOCCN2CCOCC2)CCO1`, the Potency result was “inactive”.
With `C[C@H]1C[C@@H](O)CC(C)(C)C1`, the Potency entry was “inactive”.
Same read-out and setting: to `C=CCCCCCCCCC=O` belongs “inactive”.
In the case of `CCCCCCCCCCCCN(CCCCCCCCCCCC)CCCCCCCCCCCC`, the Potency result was “inactive”.
Consider `ClC(Cl)(Br)Br`, for which the Potency entry is “inactive”.
`N=C(N)c1ccc2cc(OC(=O)c3ccc(N=C(N)N)cc3)ccc2c1`: the Potency entry is “inactive”.
Take `CCCCCCCCCCCCCCCCC`: the Potency entry was “inactive”.
Consider `CCOC(=O)c1c(C)n(C)c2ccc(O)cc12`, for which the Potency result is “inactive”.
As to `Cc1cc2c(cc1S(N)(=O)=O)S(=O)(=O)CCC2`, the Potency entry was “inactive”.
Take `CCCCCCCCCCCC`: the Potency entry was “inactive”.
`CC(C)NC(=O)NC(C)C`: the Potency entry is “inactive”.

The next assay is described as follows: qHTS assay to identify small molecule antagonists of the vitamin D receptor (VDR) signaling pathway - cell viability counter screen (AID 743225). Note: nearly all actives have a fitted effect of over 50% in size. Conditions: VDR-bla HEK293T viability, CellTiter-Glo luminescence, 16 h; series mostly up to 61 µM. A digest of the protocol: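 Read-out: CellTiter-Glo luminescence measured 30 min after reagent addition at room temperature. Cells were VDR-bla HEK 293T exposed 16 h at 37C, 5% CO2, to compound with 3 nM final calcitriol agonist.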
Background: qHTS replaces the single test concentration by a dilution series.
For `CS(=O)(=O)O`, the Potency result was “inactive”.
Take `CCOC(C)(C)C`: the Potency entry is “inactive”.
Regarding `O=Cc1cccc([N+](=O)[O-])c1`, the Potency result is “inactive”.
For the molecule `N=C(N)c1ccc(OCCCOc2ccc(C(=N)N)cc2)cc1`, the Potency entry was “inactive”.
`NC(=O)COCCN1CCN(C(c2ccccc2)c2ccc(Cl)cc2)CC1` (stereo not given): the Potency result was “inactive”.
On the same count and under the same terms, to `C/C=C(\C)C#N` belongs “inactive”; to `CCCCCCOC(=O)CCCCC(=O)OCCCCCC`, “inactive”; to `C[C@@H]1CCN(C(=O)[C@H](CCCN=C(N)N)NS(=O)(=O)c2cccc3c2NC[C@H](C)C3)[C@@H](C(=O)O)C1`, “inactive”.
Still for that read-out and setting: then `CCc1nccnc1CC`, with “inactive”; and `COC(C)(C)CCCC(C)CC=O` (stereo not given), with “inactive”.
The same measure, in the same setting: to `CCCc1cc(C(N)=S)ccn1` belongs “inactive”; to `O=C(O)CCCl`, “inactive”; to `O=C(O)c1ccccc1OP(=O)(O)O`, “inactive”.
For the molecule `Cn1cc(S(C)=O)c(=O)c2ccc(F)cc21` (stereo not given), the Potency result was “inactive”.
For `O=c1[nH]c(=O)n([C@H]2C[C@H](O)[C@@H](CO)O2)cc1I`, the Potency entry is “inactive”.
Regarding `CC(=O)Nc1ccc(S(N)(=O)=O)cc1`, the Potency entry was “inactive”.
For `C=C(C)C(=O)OCCCCCCCC(C)C`, the Potency entry was “inactive”.
On the same count and under the same terms, then `CC(C)(CC(=O)O)C(=O)O`, with “inactive”; and `CO[C@]12C[C@@H](COC(=O)c3cncc(Br)c3)CN(C)[C@@H]1Cc1cn(C)c3cccc2c13`, with “inactive”; and `CC(=O)CC(C)C`, with “inactive”.
Consider `O=[N+]([O-])c1ccc(F)cc1F`, for which the Potency entry was “inactive”.
Still for that read-out and setting: then `Nc1c[n+](N2CCOCC2)no1`, with “inactive”; and `CC/C=C\CCOC(C)=O`, with “inactive”; and `COC(=O)NN`, with “inactive”.
On the same count and under the same terms, then `C1CN(CCOCCN2CCOCC2)CCO1`, with “inactive”.
For `C[C@H]1C[C@@H](O)CC(C)(C)C1`, the Potency entry was “inactive”.
For `C=CCCCCCCCCC=O`, the Potency entry is “inactive”.
Same read-out and setting: to `CCCCCCCCCCCCN(CCCCCCCCCCCC)CCCCCCCCCCCC` belongs “inactive”; to `ClC(Cl)(Br)Br`, “inactive”; to `N=C(N)c1ccc2cc(OC(=O)c3ccc(N=C(N)N)cc3)ccc2c1`, “inactive”.
As for `CCCCCCCCCCCCCCCCC`, the Potency result was “inactive”.
As for `CCOC(=O)c1c(C)n(C)c2ccc(O)cc12`, the Potency result is “inactive”.
For `Cc1cc2c(cc1S(N)(=O)=O)S(=O)(=O)CCC2`, the Potency entry is “inactive”.
For the molecule `CCCCCCCCCCCC`, the Potency result is “inactive”.
As to `CC(C)NC(=O)NC(C)C`, the Potency result was “inactive”.

The nature of a further assay: qHTS assay to identify small molecule agonists of the NFkB signaling pathway (AID 1159509; active = well fitted curve in the direction sought with a large enough effect in the signal ratio in the repeat runs, not every such curve was filed as active; the % refers to the signal ratio). The note with it: NFkB-bla ME-180 cells, beta-lactamase FRET ratio, 5 h; series mostly up to 61 µM. A digest of the protocol: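 After overnight attachment, reporter cells received test compounds, DMSO or positive controls and were incubated 5 hr at 37 C. FRET substrate was then added for 1.5 hr at room temperature before dual-emission fluorescence reading.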
On to `CS(=O)(=O)O`, for which the result was inactive.
For the molecule `CCOC(C)(C)C`, the outcome was inactive.
Consider `O=Cc1cccc([N+](=O)[O-])c1`, for which the result was inactive.
Consider `N=C(N)c1ccc(OCCCOc2ccc(C(=N)N)cc2)cc1`, for which the outcome was inactive.
Turning to `NC(=O)COCCN1CCN(C(c2ccccc2)c2ccc(Cl)cc2)CC1` (stereo not given), the result was inactive.
Take `C/C=C(\C)C#N`: the result was inactive.
As for `CCCCCCOC(=O)CCCCC(=O)OCCCCCC`, the result was inactive.
Consider `C[C@@H]1CCN(C(=O)[C@H](CCCN=C(N)N)NS(=O)(=O)c2cccc3c2NC[C@H](C)C3)[C@@H](C(=O)O)C1`, for which the outcome was inactive.
For `CCc1nccnc1CC`, the outcome was inactive.
`COC(C)(C)CCCC(C)CC=O` (stereo not given): the outcome was inactive.
In the case of `CCCc1cc(C(N)=S)ccn1`, the result was inactive.
Consider `O=C(O)CCCl`, for which the outcome was inactive.
Regarding `O=C(O)c1ccccc1OP(=O)(O)O`, the result was inactive.
As to `Cn1cc(S(C)=O)c(=O)c2ccc(F)cc21` (stereo not given), the outcome was inactive.
Take `O=c1[nH]c(=O)n([C@H]2C[C@H](O)[C@@H](CO)O2)cc1I`: the outcome was inactive.
On to `CC(=O)Nc1ccc(S(N)(=O)=O)cc1`, for which the outcome was inactive.
Turning to `C=C(C)C(=O)OCCCCCCCC(C)C`, the result was inactive.
On the same count and under the same terms, to `CC(C)(CC(=O)O)C(=O)O` belongs “inactive”; to `CO[C@]12C[C@@H](COC(=O)c3cncc(Br)c3)CN(C)[C@@H]1Cc1cn(C)c3cccc2c13`, “inactive”.
With `CC(=O)CC(C)C`, the outcome was inactive.
Turning to `O=[N+]([O-])c1ccc(F)cc1F`, the outcome was inactive.
The same measure, in the same setting: to `Nc1c[n+](N2CCOCC2)no1` belongs “inactive”; to `CC/C=C\CCOC(C)=O`, “inactive”.
As for `COC(=O)NN`, the result was inactive.
`C1CN(CCOCCN2CCOCC2)CCO1`: the result was inactive.
As to `C[C@H]1C[C@@H](O)CC(C)(C)C1`, the outcome was inactive.
The same measure, in the same setting: then `C=CCCCCCCCCC=O`, with “inactive”.
`CCCCCCCCCCCCN(CCCCCCCCCCCC)CCCCCCCCCCCC`: the result was inactive.
For `ClC(Cl)(Br)Br`, the outcome was inactive.
The same measure, in the same setting: then `N=C(N)c1ccc2cc(OC(=O)c3ccc(N=C(N)N)cc3)ccc2c1`, with “inactive”.
Take `CCCCCCCCCCCCCCCCC`: the outcome was inactive.
Still for that read-out and setting: to `CCOC(=O)c1c(C)n(C)c2ccc(O)cc12` belongs “inactive”.
For `Cc1cc2c(cc1S(N)(=O)=O)S(=O)(=O)CCC2`, the outcome was inactive.
With `CCCCCCCCCCCC`, the outcome was inactive.
With `CC(C)NC(=O)NC(C)C`, the result was inactive.
